Only some compounds are listed: those with a hit (about 2.7% of all), similar ones and a draw of the others.
PP5 primary: PP5 (human) phosphatase inhibition; P53041; purified PP5c, OMFP substrate fluorescence; inhibition, % at 6.7 µM; 0.18% of 320,000 active; AID 1987;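 active means inhibition above the campaign's mean inhibition across all tested compounds plus 3 SD, cut at about 9.5% in these data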;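 further: 0% = DMSO only and 100% = 100 µM cantharidin control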
PREPL inh: human PREPL enzyme inhibition; 0.68% of 320,000 active; Q4J6C6; inhibition, % at 5.96 µM; recombinant PREPL, fluorescence polarization activity-based probe;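 further: 0% = enzyme with DMSO and 100% = wells lacking enzyme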
Target sequence (Q4J6C6 whole entry, looked up): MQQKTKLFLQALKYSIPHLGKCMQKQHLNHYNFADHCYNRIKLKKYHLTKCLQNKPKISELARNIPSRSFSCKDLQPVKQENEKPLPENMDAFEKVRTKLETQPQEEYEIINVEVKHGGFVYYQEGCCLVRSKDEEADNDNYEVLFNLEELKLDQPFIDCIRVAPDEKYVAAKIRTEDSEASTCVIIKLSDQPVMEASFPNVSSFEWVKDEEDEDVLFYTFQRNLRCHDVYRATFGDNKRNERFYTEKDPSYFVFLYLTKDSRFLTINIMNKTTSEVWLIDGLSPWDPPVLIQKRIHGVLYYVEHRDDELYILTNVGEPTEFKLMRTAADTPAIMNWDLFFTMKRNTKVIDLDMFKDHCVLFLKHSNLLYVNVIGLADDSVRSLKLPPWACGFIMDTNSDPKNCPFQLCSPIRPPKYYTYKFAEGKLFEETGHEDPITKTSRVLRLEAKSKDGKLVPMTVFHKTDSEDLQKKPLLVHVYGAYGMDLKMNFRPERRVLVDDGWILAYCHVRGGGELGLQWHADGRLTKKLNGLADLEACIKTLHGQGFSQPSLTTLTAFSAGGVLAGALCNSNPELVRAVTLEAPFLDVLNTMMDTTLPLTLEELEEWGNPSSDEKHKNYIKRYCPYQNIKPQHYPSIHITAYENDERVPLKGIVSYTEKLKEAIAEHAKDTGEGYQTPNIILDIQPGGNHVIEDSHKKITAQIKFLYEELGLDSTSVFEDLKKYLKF
ANO1 activ: activators or potentiators of mouse TMEM16A chloride channel. Q8BHY3. HEK293 TMEM16A/YFP-H148Q/I152L, iodide quench fluorescence; active compounds read low. B-score at 10 µM. 0.3% of 340,000 active;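 active means fluorescence-ratio B-score plate-corrected deviation score at least 3 library SD below zero, with starting fluorescence score within 5 deviations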;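 further: channel opened by trigger with iodide after compound preincubation; score built on the fluorescence ratio of max minus min over baseline; more negative score means more quench and so TMEM16A activation or potentiation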
TMEM16A inh: inhibitors of mouse TMEM16A calcium-activated chloride channel; AID 588511; HEK293 TMEM16A/YFP iodide influx fluorescence, ionomycin; 1.2% of 310,000 active; normalized B-score (activity score, 25-100; higher = stronger inhibition) at 10 µM; Q8BHY3;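 active means ratio plate-corrected score three or more library SD toward inhibition, starting fluorescence score within five deviations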;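 further: score derived from kinetic fluorescence span divided by baseline fluorescence per well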
DNA FID counter: displaces DNA intercalator in HCV helicase counter-screen; DNA fluorescent intercalator displacement, fluorescence; inhibition, % at 7.9 µM; 0.17% of 290,000 active; AID 1845; in the data active means inhibition above about 37%;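 further: 0% = vehicle and 100% = reference compound; higher means more ethidium bromide displaced from hairpin DNA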
PP1 counter: counter-screen for PP5 inhibitors: inhibitors of human PP1-alpha; P62136; purified PP1alpha, OMFP fluorescence; 0.9% of 320,000 active; AID 2235; inhibition, % at 6.7 µM;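 active means inhibition above the mean inhibition of all tested compounds plus 3 SD, computed separately for each screening campaign, cut at about 15% in these data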
PREPL inh cf: confirmation of human PREPL enzyme inhibitors | shares compounds with PREPL inh | recombinant PREPL, fluorescence polarization activity probe | inhibition, % at 5.96 µM | 67% of 2,000 active;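 further: 0% = protein with DMSO and 100% = wells lacking protein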
Active calls of the source: *. Unless noted, no stated cut-off is given here; in the data, active means inhibition above about 43%; inactive means the rest.

Results for CC(C)(C)[C@H]1C=C(C(=O)N2CCN(Cc3ccc4c(c3)OCO4)CC2)O[C@@H](OCCCCO)C1 ?
PP5 primary: 0; PREPL inh: 44*; ANO1 activ: inactive; TMEM16A inh: inactive; DNA FID counter: -22; PP1 counter: -4; PREPL inh cf: 43

What do the screens show for `Cc1ccc(C(=O)NCC(=O)NCc2ccc(Cl)cc2)s1`?
PREPL inh: -8; ANO1 activ: inactive

How did CS(=O)(=O)C1=NN2C(=N)/C(=C\c3ccc(OC(=O)c4ccco4)cc3)C(=O)N=C2S1 do in these assays?
PP5 primary: 0; PREPL inh: 30; ANO1 activ: inactive; TMEM16A inh: inactive; DNA FID counter: -15; PP1 counter: -1

How did O=C(C1=C[C@@H](c2ccc3c(c2)OCO3)C[C@@H](OCc2ccc(CO)cc2)O1)N1CCOCC1 do in these assays?
PP5 primary: 1; PREPL inh: 50*; ANO1 activ: inactive; TMEM16A inh: inactive; DNA FID counter: -16; PP1 counter: 3; PREPL inh cf: 44*

How did Cc1ccc(-c2ccccc2NC(=O)CS(=O)CC(=O)Nc2ccc(C)c(Cl)c2)o1 (stereo not drawn) do in these assays?
PP5 primary: 5; PREPL inh: 60*; ANO1 activ: inactive; TMEM16A inh: inactive; DNA FID counter: -20; PP1 counter: 6; PREPL inh cf: 5

Results for O=C(Cn1ccc2ccccc2c1=O)NCC(=O)Nc1ccc(F)cc1F ?
PP5 primary: -4; PREPL inh: -2; ANO1 activ: inactive; TMEM16A inh: inactive; DNA FID counter: -9; PP1 counter: 5

Results for O=S(=O)(Nc1cc(S(=O)(=O)N2CCOCC2)ccc1N1CCOCC1)c1ccc2c(c1)OCCO2 ?
PP5 primary: -3; PREPL inh: 0; ANO1 activ: inactive; TMEM16A inh: inactive; DNA FID counter: -15; PP1 counter: 0

What do the screens show for `COc1cccc(N=Nc2c(N)[nH]n3c(=O)c4c(nc23)CCCC4)c1`?
PP5 primary: 2; PREPL inh: 59*; ANO1 activ: inactive; TMEM16A inh: inactive; DNA FID counter: -1; PP1 counter: 17*; PREPL inh cf: 57*

Results for CCCCN(C)C(=S)Nc1ccc2nc(N3CCN(CC)CC3)cc(C)c2c1 ?
PP5 primary: -3; PREPL inh: 8; ANO1 activ: inactive; TMEM16A inh: inactive; DNA FID counter: 16; PP1 counter: -7

What do the screens show for `COCCCNC(=O)/C(C#N)=C/c1c(N2CCN(c3ccc(OC)cc3)CC2)nc2c(C)cccn2c1=O`?
PP5 primary: 0; PREPL inh: 51*; ANO1 activ: inactive; TMEM16A inh: inactive; DNA FID counter: -40; PP1 counter: 2; PREPL inh cf: 52*

How did CC#Cc1cc2c(cc1O)CCC1C2CCC2(C)C(O)CCC12 (stereo not drawn) do in these assays?
ANO1 activ: inactive

What do the screens show for `COc1cc(/C=C2/C(=N)N3C(SC)=NSC3=NC2=O)ccc1OC(=O)c1ccco1`?
PP5 primary: 0; PREPL inh: 54*; ANO1 activ: inactive; TMEM16A inh: inactive; DNA FID counter: -16; PP1 counter: -4; PREPL inh cf: 64*

Results for O=C(NC(=S)Nc1ccc(N2CCN(C(=O)c3ccccc3)CC2)cc1)c1cccs1 ?
PP5 primary: 3; PREPL inh: 51*; ANO1 activ: inactive; TMEM16A inh: inactive; DNA FID counter: -11; PP1 counter: 4; PREPL inh cf: 43

Results for CC1=Nc2nc(N3CCCCCC3)c(C#N)c3c4c(nc(c23)N1)N(c1ccc2ccccc2c1)C(=O)C4 ?
PP5 primary: -3; PREPL inh: 63*; ANO1 activ: inactive; TMEM16A inh: inactive; PP1 counter: 5; PREPL inh cf: 61*

How did CCC(/C=N/NC(=O)c1ccccc1F)CC do in these assays?
PP5 primary: -1; PREPL inh: 2; ANO1 activ: inactive; TMEM16A inh: inactive; DNA FID counter: -6; PP1 counter: -4

What do the screens show for `COc1ccc(/C=N/Nc2cc(C)nc3ccc(OC)cc23)c(OC)c1`?
PP5 primary: 2; PREPL inh: 89*; ANO1 activ: inactive; TMEM16A inh: 100*; DNA FID counter: 31; PP1 counter: 14; PREPL inh cf: 81*

Results for COc1cc(O)c(C(CCN2CCCCC2)c2cc(OC)c(OC)c(OC)c2)c(OC)c1 (stereo not drawn) ?
PP5 primary: 1; PREPL inh: 26; ANO1 activ: inactive; TMEM16A inh: inactive; PP1 counter: 2

What do the screens show for `O=C(COc1ccc(Cl)cc1)OCc1ccc(Cl)cc1`?
ANO1 activ: inactive

How did Cn1c(SCc2cccnc2)nc2c(c1=O)SCC2 do in these assays?
PP5 primary: -1; PREPL inh: 1; ANO1 activ: inactive; TMEM16A inh: inactive; DNA FID counter: 0; PP1 counter: 1

Results for COC(=O)/C(C#N)=C/c1c(N2CCN(c3ccc(OC)cc3)CC2)nc2c(C)cccn2c1=O ?
PP5 primary: -2; PREPL inh: 48*; ANO1 activ: inactive; TMEM16A inh: inactive; DNA FID counter: -25; PP1 counter: 4; PREPL inh cf: 46*

Results for O=C(NC1CCCCC1)C(c1ccccc1)N(Cc1ccc2c(c1)OCO2)C(=O)c1cnsn1 (stereo not drawn) ?
PP5 primary: 0; PREPL inh: 46*; ANO1 activ: inactive; TMEM16A inh: inactive; DNA FID counter: -1; PP1 counter: 0; PREPL inh cf: 33

How did COC(=O)CCC(=O)OC1(C)C(=O)C2=CN(C(CO)CO)C(c3ccc(OC)cc3)=CC2=C(Br)C1=O (stereo not drawn) do in these assays?
PP5 primary: 9; PREPL inh: 58*; TMEM16A inh: inactive; PP1 counter: 7; PREPL inh cf: 40

Results for CCc1cc(=O)[nH]c(-n2[nH]c(-c3ccccc3)cc2=O)n1 ?
PP5 primary: -1; PREPL inh: 57*; ANO1 activ: inactive; TMEM16A inh: inactive; DNA FID counter: -18; PP1 counter: -1; PREPL inh cf: 2

Results for COCCCNC(=O)C(=O)C1C(=O)Nc2ccccc21 (stereo not drawn) ?
PP5 primary: 2; PREPL inh: -1; ANO1 activ: inactive; TMEM16A inh: inactive; DNA FID counter: 1; PP1 counter: -2

How did O=C1NC(=S)S/C1=C/c1ccc(OC(=O)c2ccco2)cc1 do in these assays?
PP5 primary: 5; PREPL inh: 65*; ANO1 activ: inactive; TMEM16A inh: inactive; DNA FID counter: -4; PP1 counter: 11; PREPL inh cf: 69*

What do the screens show for `O=C(CS(=O)c1ccc(C(F)(F)F)cc1[N+](=O)[O-])Oc1ccccc1` (stereo not drawn)?
PP5 primary: -1; PREPL inh: 53*; ANO1 activ: inactive; TMEM16A inh: inactive; DNA FID counter: 2; PP1 counter: -1; PREPL inh cf: 52*

What do the screens show for `CCN1CCN(c2cc(C)c3cc(NC(=S)NCCCN4CCc5ccccc5C4)ccc3n2)CC1`?
PP5 primary: 0; PREPL inh: 39; ANO1 activ: inactive; TMEM16A inh: inactive; DNA FID counter: 32; PP1 counter: 3

Results for CCN(CC)CCNc1ccc(CO)c2sc3ccccc3c(=O)c12 ?
PP5 primary: 6; PREPL inh: 45*; ANO1 activ: inactive; TMEM16A inh: inactive; DNA FID counter: 19; PP1 counter: -5; PREPL inh cf: 58*
